Reference: PubChem BioAssay (NCI)
Values joined by “and” are separate entries in the source; they are usually repeats but may differ in a detail not shown here. Equal entries are not always repeated. This is part of a sample that, as a whole, favours compounds with a hit. Of some 83,000 tested, about 20% had one in any assay.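 Single-concentration screen, 48 h exposure, 96-well plates. Endpoint: percent growth. Below 10 = active.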 Active and inactive are the calls of the source.

Assays:
Assay in all cases: NCI-60 one-dose screen, 48 h (100 = growth as untreated, 0 = no growth, -100 = all killed)
Details in all cases: 10 µM unless noted
DU-145 prostate = tested on: DU-145 prostate
K-562 leukemia = tested on: K-562 leukemia
MALME-3M melanoma = tested on: MALME-3M melanoma
MDA-MB-231 breast = tested on: MDA-MB-231 breast
RXF 393 renal = tested on: RXF 393 renal
SF-268 CNS = tested on: SF-268 CNS
SF-295 CNS = tested on: SF-295 CNS
SF-539 CNS = tested on: SF-539 CNS
UACC-257 melanoma = tested on: UACC-257 melanoma
M14 melanoma = tested on: M14 melanoma

SMILES	growth (DU-145 prostate)	growth (K-562 leukemia)	growth (MALME-3M melanoma)	growth (MDA-MB-231 breast)	growth (RXF 393 renal)	growth (SF-268 CNS)	growth (SF-295 CNS)	growth (SF-539 CNS)	growth (UACC-257 melanoma)	growth (M14 melanoma)
Cc1ccc(N)cc1S(=O)(=O)O	111% (inactive) and 119% (inactive)	98.3% (inactive) and 85.5% (inactive)	122% (inactive) and 113% (inactive)	109% (inactive)	124% (inactive) and 108% (inactive)	101% (inactive) and 102% (inactive)	111% (inactive) and 112% (inactive)	104% (inactive) and 120% (inactive)	117% (inactive) and 92.7% (inactive)	105% (inactive) and 101% (inactive)
O=c1[nH]c(=O)c2[nH]c(=O)[nH]c2[nH]1	107% (inactive)	135% (inactive)	93.2% (inactive)	101% (inactive)	84.6% (inactive)	103% (inactive)	98.3% (inactive)	97.7% (inactive)	107% (inactive)	91.5% (inactive)
O=C(NC(CSSCC(NC(=O)OCc1ccccc1)C(=O)O)C(=O)O)OCc1ccccc1 (stereo not given)	101% (inactive) and 118% (inactive)	84.7% (inactive) and 78.1% (inactive)	86.6% (inactive) and 104% (inactive)	90.5% (inactive) and 108% (inactive)	81% (inactive) and 113% (inactive)	92.4% (inactive) and 107% (inactive)	89.6% (inactive) and 103% (inactive)	93.7% (inactive) and 91.8% (inactive)	91.9% (inactive)	93.5% (inactive) and 88.9% (inactive)
CC1(CO)CCCC1NCCNC1CCCC1(C)CO (stereo not given)	120% (inactive) and 88.9% (inactive)	110% (inactive) and 99% (inactive)	116% (inactive) and 103% (inactive)	92.2% (inactive) and 113% (inactive)	109% (inactive) and 119% (inactive)	115% (inactive) and 105% (inactive)	94.9% (inactive) and 105% (inactive)	103% (inactive) and 105% (inactive)	100% (inactive)	96.7% (inactive) and 103% (inactive)
CCn1c2ccc(N(C)C)cc2c2cc(N(C)C)ccc21	108% (inactive)	90.6% (inactive)	111% (inactive)	83.8% (inactive)	97.3% (inactive)	92.8% (inactive)	104% (inactive)	100% (inactive)	93% (inactive)	102% (inactive)
COC(=O)c1nc(N)nc(C(=O)OC)c1C(=O)c1cccc2ccccc12	121% (inactive)	111% (inactive)	103% (inactive)	105% (inactive)	105% (inactive)	116% (inactive)	98.7% (inactive)	95.4% (inactive)	118% (inactive)	108% (inactive)
CSc1nc(N)c(N)c(N)n1	106% (inactive)	101% (inactive)	96.6% (inactive)	97.6% (inactive)	115% (inactive)	107% (inactive)	108% (inactive)	103% (inactive)	96.9% (inactive)	102% (inactive)
COc1ccc(S(=O)(=O)c2ccc(F)cc2)cc1	113% (inactive)	115% (inactive)	93% (inactive)	94.2% (inactive)	138% (inactive)	101% (inactive)	116% (inactive)	111% (inactive)	93.8% (inactive)	101% (inactive)
S=c1ccc2ccccc2[nH]1	115% (inactive) and 111% (inactive)	90.7% (inactive) and 103% (inactive)	85.9% (inactive) and 98.5% (inactive)	93.9% (inactive) and 100% (inactive)	106% (inactive) and 105% (inactive)	107% (inactive) and 99.7% (inactive)	104% (inactive) and 109% (inactive)	97.9% (inactive) and 102% (inactive)	101% (inactive) and 92.3% (inactive)	99.6% (inactive) and 107% (inactive)
O=C(OCc1ccccc1)c1ccccc1	118% (inactive) and 101% (inactive)	104% (inactive)	109% (inactive) and 102% (inactive)	88.2% (inactive) and 102% (inactive)	91.4% (inactive)	114% (inactive) and 99.1% (inactive)	108% (inactive) and 103% (inactive)	107% (inactive) and 94.9% (inactive)	95.6% (inactive) and 85% (inactive)	104% (inactive) and 91% (inactive)
CC1CCC(=O)N1c1ccc(N)cc1 (stereo not given)	105% (inactive)	99.9% (inactive)	105% (inactive)	101% (inactive)	112% (inactive)	103% (inactive)	102% (inactive)	99.8% (inactive)	88.7% (inactive)	104% (inactive)
Oc1cccnc1CN1CCOCC1	108% (inactive) and 116% (inactive)	108% (inactive) and 105% (inactive)	106% (inactive)	104% (inactive) and 86.9% (inactive)	114% (inactive) and 112% (inactive)	106% (inactive) and 116% (inactive)	111% (inactive) and 105% (inactive)	92.6% (inactive) and 94.9% (inactive)	99.6% (inactive) and 98.2% (inactive)	109% (inactive) and 103% (inactive)
CCOC(=O)C1=C(C)NC(C)=C(C(=O)OCC)C1	109% (inactive) and 110% (inactive)	127% (inactive) and 110% (inactive)	110% (inactive) and 99.7% (inactive)	93.5% (inactive) and 117% (inactive)	103% (inactive)	104% (inactive) and 111% (inactive)	82.6% (inactive) and 95.7% (inactive)	90.8% (inactive) and 95.6% (inactive)	105% (inactive) and 102% (inactive)	162% (inactive) and 98% (inactive)
CC1=CC(=O)C=CC1=Nc1ccc(N(C)C)cc1	107% (inactive) and 71.8% (inactive)	62% (inactive) and 7.74% (active)	112% (inactive) and 66.4% (inactive)	87.1% (inactive)	93.2% (inactive) and 50.6% (inactive)	93.9% (inactive) and 66.9% (inactive)	84.7% (inactive) and 65.6% (inactive)	94.1% (inactive) and 44.5% (inactive)	82% (inactive)	93.5% (inactive) and 41.1% (inactive)
CC1NC(C)c2ccc3ccccc3c2O1 (stereo not given)	104% (inactive)	104% (inactive)	119% (inactive)	110% (inactive)	120% (inactive)	101% (inactive)	116% (inactive)	102% (inactive)	99.4% (inactive)	92.5% (inactive)
CC1OS(=O)OC1C (stereo not given)	113% (inactive) and 102% (inactive)	82.6% (inactive) and 110% (inactive)	107% (inactive) and 91% (inactive)	109% (inactive)	99.4% (inactive) and 104% (inactive)	110% (inactive)	100% (inactive)	97.4% (inactive) and 99.1% (inactive)	99.8% (inactive) and 94.2% (inactive)	99.1% (inactive) and 102% (inactive)
COc1cc(NCCCCCCCNC(C)C)c2nccc(C)c2c1	102% (inactive) and 91.4% (inactive)	54.8% (inactive) and 7.58% (active)	94.6% (inactive) and 42.1% (inactive)	68% (inactive) and 62.9% (inactive)	81.4% (inactive) and 107% (inactive)	93.2% (inactive) and 82.1% (inactive)	71.8% (inactive)	91.5% (inactive) and 73.1% (inactive)	107% (inactive) and 89.7% (inactive)	82.8% (inactive) and 68% (inactive)
CCCC(=O)Oc1ccc2ccccc2c1	111% (inactive)	95.7% (inactive)	111% (inactive)	95.8% (inactive)	112% (inactive)	105% (inactive)	96.7% (inactive)	98.3% (inactive)	90.8% (inactive)	97.5% (inactive)
